# Test results: PubChem BioAssay (EPA / NIEHS)
# Calls of active or inactive are those of the source. Rule for the calls: active = hit-call score of the fitted dose curve at least 0.9, where 1 is the maximum; inactive = score below 0.9.
# Experiment: ATG_E_Box_CIS: Attagene CIS-FACTORIAL HepG2 Assay for human Enhancer Box (E-box) (AID 2282936)
# Conditions: HepG2 E-box cis-reporter transcription, actives raise or lower the signal
# Method in brief: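 Fluorescent reporter fragments separated by capillary electrophoresis gave the signal; mRNA came from HepG2 cells transfected with cis-element reporters and treated 24 h. Curves fitted bidirectionally relative to DMSO controls.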
Compound,AC50,outcome
Nc1ccc(N=Nc2ccccc2)cc1,100 µM (active),–
N#CC(Br)(Br)C(N)=O,–,inactive
OCCOCCO,–,inactive
CC(C)(OOC(C)(C)c1ccccc1)c1ccccc1,–,inactive
CCC(C)c1ccc(O)cc1 (stereo not drawn),–,inactive
Cc1cc(N=Nc2ccccc2C)ccc1N,–,inactive
CCC12COCN1COC2,–,inactive
CCCCCCCCn1sccc1=O,–,inactive
CCCCOC(=O)c1ccccc1C(=O)OCc1ccccc1,–,inactive
COC(=O)Nc1nc2ccccc2[nH]1,–,inactive
CC(C)(C)OOC(C)(C)CCC(C)(C)OOC(C)(C)C,–,inactive
O=C1CCCO1,–,inactive
CCC[CH2][Sn]([Cl])([CH2]CCC)[CH2]CCC,0.627 µM (active),–
[O-][Cl+]O,–,inactive
ClCCOCCCl,–,inactive
CC(C)(C)OOC(=O)c1ccccc1,–,inactive
c1ccc(NNc2ccccc2)cc1,–,inactive
Cc1ccc(N=C=O)cc1N=C=O,–,inactive
c1ccc2c(c1)-c1cccc3cccc-2c13,–,inactive
Cc1cccc(N)c1N,–,inactive
Clc1ccc(C(c2ccc(Cl)cc2)C(Cl)(Cl)Cl)cc1,–,inactive
CN(C)c1ccc(C(=O)c2ccc(N(C)C)cc2)cc1,–,inactive
COC(=O)c1ccccc1N,–,inactive
O=C(N[C@H](c1ccccc1)[C@@H]1CN2CCC1CC2)c1c(Cl)ccc(C(F)(F)F)c1Cl,–,inactive
CN(C)c1ccccc1,–,inactive
O=[N+]([O-])c1ccc(Oc2ccc(Cl)cc2Cl)cc1,71.5 µM (active),–
CCCCCCCCOC(=O)c1ccc(C(=O)OCCCCCCCC)c(C(=O)OCCCCCCCC)c1,–,inactive
COP(=S)(OC)SCN1C(=O)c2ccccc2C1=O,–,inactive
